Test results published in paper PMC7862700, “An all-to-all approach to the identification of sequence-specific readers for epigenetic DNA modifications on cytosine”.

What was measured:
Assay in all cases: DAPPL (digital affinity profiling via proximity ligation, sequencing); 10 mM Tris-HCl pH 7.5, 50 mM NaCl, 1 mM DTT, 4% glycerol, room temperature, 30 min; GST-TFs on glutathione beads, 16-mer random dsDNA library, 0.1% formaldehyde crosslink after washing; high values mean tight binding
FLI1 = molecular target: T1, FLI1 (Homo sapiens, UniProt Q01543 1-452); conditions: protein: recombinant; tags: N-terminal GST; dsDNA, one strand shown
T1 sequence: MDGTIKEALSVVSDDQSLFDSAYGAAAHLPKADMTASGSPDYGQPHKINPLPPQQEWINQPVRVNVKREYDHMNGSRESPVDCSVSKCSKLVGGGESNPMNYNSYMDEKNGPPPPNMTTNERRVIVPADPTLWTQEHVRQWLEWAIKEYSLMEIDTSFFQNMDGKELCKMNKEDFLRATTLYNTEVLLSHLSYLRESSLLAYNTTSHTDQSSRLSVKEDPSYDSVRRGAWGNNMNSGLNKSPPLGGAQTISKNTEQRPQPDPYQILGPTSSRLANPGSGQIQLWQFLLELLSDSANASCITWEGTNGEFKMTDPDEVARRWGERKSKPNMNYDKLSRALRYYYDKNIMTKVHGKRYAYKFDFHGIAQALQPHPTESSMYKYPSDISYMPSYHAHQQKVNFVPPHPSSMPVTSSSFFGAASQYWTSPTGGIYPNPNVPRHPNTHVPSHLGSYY
Summary of the method: (§1)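 Each value of binding signal is a hexamer's read frequency for a factor divided by the same hexamer's frequency in the tag-only sample. Barcoded, bead-captured GST fusions of human transcription factors made in yeast were pooled with that sample and incubated with 200 nmole of a random double-stranded 16-mer DNA library in Tris/NaCl/DTT/glycerol buffer at room temperature for 30 min. Washing, 0.1% formaldehyde crosslinking, proximity ligation, PCR and Illumina NextSeq500 sequencing followed.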

ELK1 = molecular target: T2, ELK1 (Homo sapiens, UniProt P19419 1-428); conditions: protein: recombinant; tags: N-terminal GST; dsDNA, one strand shown
T2 sequence: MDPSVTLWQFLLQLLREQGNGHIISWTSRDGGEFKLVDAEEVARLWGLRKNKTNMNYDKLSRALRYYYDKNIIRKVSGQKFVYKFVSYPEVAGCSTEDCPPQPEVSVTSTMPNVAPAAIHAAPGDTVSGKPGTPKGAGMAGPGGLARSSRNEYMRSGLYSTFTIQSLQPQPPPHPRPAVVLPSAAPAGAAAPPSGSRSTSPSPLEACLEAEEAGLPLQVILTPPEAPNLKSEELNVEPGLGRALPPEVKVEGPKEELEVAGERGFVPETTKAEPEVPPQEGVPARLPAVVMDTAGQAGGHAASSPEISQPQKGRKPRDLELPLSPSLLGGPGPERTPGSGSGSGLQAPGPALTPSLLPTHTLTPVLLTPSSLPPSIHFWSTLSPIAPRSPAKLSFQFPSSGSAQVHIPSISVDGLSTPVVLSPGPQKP
Summary of the method: as §1

GABPA = molecular target: T3, GABPA (Homo sapiens, UniProt Q06546 1-454); conditions: protein: recombinant; tags: N-terminal GST; dsDNA, one strand shown
T3 sequence: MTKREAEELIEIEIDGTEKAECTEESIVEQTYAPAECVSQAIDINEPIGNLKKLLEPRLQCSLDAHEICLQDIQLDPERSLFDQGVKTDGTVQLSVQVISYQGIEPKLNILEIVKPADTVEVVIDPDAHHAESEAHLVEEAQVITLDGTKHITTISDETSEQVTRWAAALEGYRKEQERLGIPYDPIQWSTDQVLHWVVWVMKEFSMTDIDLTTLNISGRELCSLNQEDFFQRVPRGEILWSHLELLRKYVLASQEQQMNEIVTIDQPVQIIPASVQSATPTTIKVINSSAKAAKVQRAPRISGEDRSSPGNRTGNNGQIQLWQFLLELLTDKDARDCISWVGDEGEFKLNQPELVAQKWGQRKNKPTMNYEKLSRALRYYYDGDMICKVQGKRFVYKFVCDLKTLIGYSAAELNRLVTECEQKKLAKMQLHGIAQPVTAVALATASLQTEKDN
Summary of the method: as §1

ERG = molecular target: T4, ERG (Homo sapiens, UniProt P11308 1-479); conditions: protein: recombinant; tags: N-terminal GST; dsDNA, one strand shown
T4 sequence: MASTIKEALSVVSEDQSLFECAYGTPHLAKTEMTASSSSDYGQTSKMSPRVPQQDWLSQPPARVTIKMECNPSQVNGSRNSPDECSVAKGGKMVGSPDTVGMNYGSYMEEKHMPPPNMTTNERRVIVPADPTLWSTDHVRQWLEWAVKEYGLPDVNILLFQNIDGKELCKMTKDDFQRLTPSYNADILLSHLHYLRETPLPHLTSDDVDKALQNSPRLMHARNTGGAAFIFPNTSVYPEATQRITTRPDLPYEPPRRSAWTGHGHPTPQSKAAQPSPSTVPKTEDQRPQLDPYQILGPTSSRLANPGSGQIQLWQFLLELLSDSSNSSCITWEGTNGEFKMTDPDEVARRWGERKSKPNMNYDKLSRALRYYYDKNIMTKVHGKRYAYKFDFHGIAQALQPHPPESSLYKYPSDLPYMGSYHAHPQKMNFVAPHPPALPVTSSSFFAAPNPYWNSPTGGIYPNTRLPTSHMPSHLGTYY
Summary of the method: as §1

ELF1 = ELF1 (Homo sapiens, UniProt P32519 1-619); conditions: protein: recombinant; tags: N-terminal GST; dsDNA, one strand shown
ELF1, sequence (P32519 whole entry): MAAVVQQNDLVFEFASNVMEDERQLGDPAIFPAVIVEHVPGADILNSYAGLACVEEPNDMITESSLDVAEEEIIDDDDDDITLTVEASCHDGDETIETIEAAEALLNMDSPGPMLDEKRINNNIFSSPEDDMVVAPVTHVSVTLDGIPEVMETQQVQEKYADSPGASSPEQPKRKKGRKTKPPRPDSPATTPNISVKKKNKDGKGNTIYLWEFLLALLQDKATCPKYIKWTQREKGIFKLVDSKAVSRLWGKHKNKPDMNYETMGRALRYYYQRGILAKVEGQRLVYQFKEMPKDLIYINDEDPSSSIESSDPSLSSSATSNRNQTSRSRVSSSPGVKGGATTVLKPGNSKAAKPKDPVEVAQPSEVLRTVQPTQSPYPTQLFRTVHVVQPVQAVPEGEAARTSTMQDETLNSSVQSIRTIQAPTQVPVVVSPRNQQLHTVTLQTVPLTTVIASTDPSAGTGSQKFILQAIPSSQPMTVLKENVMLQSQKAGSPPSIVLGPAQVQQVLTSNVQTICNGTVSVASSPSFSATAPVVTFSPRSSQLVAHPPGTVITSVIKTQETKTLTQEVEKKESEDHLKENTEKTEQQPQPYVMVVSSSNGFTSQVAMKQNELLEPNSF
Summary of the method: as §1

EHF = molecular target: T5, EHF (Homo sapiens, UniProt Q9NZC4 1-300); conditions: protein: recombinant; tags: N-terminal GST; dsDNA, one strand shown
T5 sequence: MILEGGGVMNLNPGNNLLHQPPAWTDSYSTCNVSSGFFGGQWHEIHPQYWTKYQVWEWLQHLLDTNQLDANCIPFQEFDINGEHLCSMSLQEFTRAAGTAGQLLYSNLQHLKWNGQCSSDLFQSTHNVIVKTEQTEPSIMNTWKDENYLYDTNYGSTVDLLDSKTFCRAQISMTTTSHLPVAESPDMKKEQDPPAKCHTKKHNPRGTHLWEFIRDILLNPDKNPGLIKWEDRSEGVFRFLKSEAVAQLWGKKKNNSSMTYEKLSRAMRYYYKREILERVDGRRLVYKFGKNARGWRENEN
Summary of the method: as §1

SPI1 = SPI1 (Homo sapiens, UniProt P17947 1-270); conditions: protein: recombinant; tags: N-terminal GST; dsDNA, one strand shown
Summary of the method: as §1

SPIB = SPIB (Homo sapiens, UniProt Q01892 1-262); conditions: protein: recombinant; tags: N-terminal GST; dsDNA, one strand shown
SPIB, sequence (Q01892 whole entry): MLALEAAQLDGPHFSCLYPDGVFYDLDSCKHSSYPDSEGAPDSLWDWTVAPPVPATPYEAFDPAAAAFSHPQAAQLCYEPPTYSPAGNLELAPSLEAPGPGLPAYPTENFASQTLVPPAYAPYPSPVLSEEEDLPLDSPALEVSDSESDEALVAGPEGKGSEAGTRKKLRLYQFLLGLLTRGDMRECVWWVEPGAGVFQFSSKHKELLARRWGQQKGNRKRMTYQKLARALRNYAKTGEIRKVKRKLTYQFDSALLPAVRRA
Summary of the method: as §1

FEV = molecular target: T6, FEV (Homo sapiens, UniProt Q99581 1-238); conditions: protein: recombinant; tags: N-terminal GST; dsDNA, one strand shown
T6 sequence: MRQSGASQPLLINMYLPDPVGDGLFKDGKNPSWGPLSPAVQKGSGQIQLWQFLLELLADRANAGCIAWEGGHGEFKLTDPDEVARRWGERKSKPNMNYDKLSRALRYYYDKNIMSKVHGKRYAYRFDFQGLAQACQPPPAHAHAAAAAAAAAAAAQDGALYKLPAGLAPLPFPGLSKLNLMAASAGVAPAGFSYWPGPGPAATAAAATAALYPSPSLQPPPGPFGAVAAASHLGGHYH
Summary of the method: as §1

ETV5 = ETV5 (Homo sapiens, UniProt P41161 1-510); conditions: protein: recombinant; tags: N-terminal GST; dsDNA, one strand shown
ETV5, sequence (P41161 whole entry): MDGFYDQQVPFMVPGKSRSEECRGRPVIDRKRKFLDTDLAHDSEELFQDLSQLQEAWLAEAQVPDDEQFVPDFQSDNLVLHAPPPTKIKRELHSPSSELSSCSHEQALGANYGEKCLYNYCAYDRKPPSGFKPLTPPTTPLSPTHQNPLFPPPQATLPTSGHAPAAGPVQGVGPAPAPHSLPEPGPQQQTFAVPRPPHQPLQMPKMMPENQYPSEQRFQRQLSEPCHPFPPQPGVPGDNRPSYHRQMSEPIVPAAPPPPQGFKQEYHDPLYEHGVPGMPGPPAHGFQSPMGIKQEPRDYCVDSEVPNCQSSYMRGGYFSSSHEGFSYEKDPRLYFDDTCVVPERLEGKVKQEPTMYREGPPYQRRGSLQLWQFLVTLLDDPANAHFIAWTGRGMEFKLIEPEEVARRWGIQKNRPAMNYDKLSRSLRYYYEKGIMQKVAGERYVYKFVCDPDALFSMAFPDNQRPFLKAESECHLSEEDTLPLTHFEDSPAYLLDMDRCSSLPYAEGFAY
Summary of the method: as §1

HSF1 = HSF1 (Homo sapiens, UniProt Q00613 1-529); conditions: protein: recombinant; tags: N-terminal GST; chain copies: 3; dsDNA, one strand shown
HSF1, sequence (Q00613 whole entry): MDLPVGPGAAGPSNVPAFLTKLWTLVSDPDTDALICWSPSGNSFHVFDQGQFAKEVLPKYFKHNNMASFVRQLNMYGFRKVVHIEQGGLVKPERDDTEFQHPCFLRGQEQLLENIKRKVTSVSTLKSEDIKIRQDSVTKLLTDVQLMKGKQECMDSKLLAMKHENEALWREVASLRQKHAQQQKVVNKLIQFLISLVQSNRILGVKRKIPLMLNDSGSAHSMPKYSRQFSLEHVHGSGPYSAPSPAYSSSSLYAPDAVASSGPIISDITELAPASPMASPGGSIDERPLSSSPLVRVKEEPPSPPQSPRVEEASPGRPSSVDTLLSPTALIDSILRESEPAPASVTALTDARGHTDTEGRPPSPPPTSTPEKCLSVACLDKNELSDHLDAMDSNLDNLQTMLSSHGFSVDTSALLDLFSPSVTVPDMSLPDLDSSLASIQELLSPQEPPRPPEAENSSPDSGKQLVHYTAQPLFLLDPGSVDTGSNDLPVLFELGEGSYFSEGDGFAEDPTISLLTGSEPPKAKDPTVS
Summary of the method: as §1

SPIC = molecular target: T7, SPIC (Homo sapiens, UniProt Q8N5J4 1-248); conditions: protein: recombinant; tags: N-terminal GST; dsDNA, one strand shown
T7 sequence: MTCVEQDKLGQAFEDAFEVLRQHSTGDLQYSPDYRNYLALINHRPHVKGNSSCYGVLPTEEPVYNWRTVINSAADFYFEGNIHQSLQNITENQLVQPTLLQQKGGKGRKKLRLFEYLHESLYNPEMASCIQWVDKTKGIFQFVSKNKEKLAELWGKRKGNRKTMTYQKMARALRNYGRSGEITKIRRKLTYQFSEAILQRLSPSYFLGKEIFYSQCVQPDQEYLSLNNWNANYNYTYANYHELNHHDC
Summary of the method: as §1

ELF4 = ELF4 (Homo sapiens, UniProt Q99607 1-663); conditions: protein: recombinant; tags: N-terminal GST; dsDNA, one strand shown
ELF4, sequence (Q99607 whole entry): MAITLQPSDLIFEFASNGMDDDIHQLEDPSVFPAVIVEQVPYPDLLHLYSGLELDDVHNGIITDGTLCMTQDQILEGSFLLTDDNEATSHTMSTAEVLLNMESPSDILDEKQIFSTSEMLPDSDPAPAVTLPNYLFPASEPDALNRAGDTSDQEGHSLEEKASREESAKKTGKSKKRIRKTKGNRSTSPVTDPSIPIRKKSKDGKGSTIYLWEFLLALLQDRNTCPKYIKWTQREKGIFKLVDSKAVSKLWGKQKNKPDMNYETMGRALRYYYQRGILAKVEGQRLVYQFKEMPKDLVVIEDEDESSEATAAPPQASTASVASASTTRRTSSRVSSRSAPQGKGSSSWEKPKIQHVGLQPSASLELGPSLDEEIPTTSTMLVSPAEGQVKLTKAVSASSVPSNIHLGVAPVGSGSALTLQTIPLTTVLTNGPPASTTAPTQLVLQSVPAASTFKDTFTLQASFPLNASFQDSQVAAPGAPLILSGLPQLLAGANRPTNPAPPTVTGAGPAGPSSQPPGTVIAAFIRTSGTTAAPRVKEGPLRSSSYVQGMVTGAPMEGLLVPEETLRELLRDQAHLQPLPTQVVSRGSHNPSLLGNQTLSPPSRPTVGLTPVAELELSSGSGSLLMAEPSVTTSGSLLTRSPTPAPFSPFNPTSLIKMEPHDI
Summary of the method: as §1

ELK4 = molecular target: T8, ELK4 (Homo sapiens, UniProt P28324-2 1-405); conditions: protein: recombinant; tags: N-terminal GST; dsDNA, one strand shown
T8 sequence: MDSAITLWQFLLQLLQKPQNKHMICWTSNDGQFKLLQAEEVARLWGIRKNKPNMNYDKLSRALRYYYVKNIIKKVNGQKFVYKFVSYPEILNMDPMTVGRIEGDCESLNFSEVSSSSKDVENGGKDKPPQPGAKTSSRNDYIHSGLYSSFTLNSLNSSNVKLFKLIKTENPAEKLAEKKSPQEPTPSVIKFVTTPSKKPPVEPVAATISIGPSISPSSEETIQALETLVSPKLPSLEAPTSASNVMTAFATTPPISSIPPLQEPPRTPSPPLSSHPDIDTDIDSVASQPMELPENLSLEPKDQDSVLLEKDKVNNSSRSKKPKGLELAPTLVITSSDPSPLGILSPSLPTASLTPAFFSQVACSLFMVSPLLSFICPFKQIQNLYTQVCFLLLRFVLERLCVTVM
Summary of the method: as §1

ETV2 = molecular target: T9, ETV2 (Homo sapiens, UniProt O00321 1-342); conditions: protein: recombinant; tags: N-terminal GST; dsDNA, one strand shown
T9 sequence: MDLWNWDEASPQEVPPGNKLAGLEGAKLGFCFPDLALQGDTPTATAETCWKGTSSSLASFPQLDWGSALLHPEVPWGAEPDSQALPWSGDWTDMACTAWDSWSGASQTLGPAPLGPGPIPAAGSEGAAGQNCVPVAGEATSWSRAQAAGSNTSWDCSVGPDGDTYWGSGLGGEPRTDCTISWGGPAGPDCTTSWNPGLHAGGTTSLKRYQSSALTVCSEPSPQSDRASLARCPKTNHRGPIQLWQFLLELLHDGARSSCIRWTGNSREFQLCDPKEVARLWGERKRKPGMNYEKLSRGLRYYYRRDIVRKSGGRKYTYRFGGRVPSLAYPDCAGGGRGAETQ
Summary of the method: as §1

ELF3 = molecular target: T10, ELF3 (Homo sapiens, UniProt P78545 1-371); conditions: protein: recombinant; tags: N-terminal GST; dsDNA, one strand shown
T10 sequence: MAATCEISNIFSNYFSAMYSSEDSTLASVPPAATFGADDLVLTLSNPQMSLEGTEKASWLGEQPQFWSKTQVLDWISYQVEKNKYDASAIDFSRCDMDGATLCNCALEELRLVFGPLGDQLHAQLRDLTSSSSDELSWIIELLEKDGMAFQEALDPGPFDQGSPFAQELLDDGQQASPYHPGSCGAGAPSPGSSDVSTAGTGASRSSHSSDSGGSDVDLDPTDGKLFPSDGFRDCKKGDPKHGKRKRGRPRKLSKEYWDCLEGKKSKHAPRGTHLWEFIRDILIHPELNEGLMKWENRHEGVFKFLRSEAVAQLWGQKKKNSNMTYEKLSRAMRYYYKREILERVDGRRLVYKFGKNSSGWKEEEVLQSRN
Summary of the method: as §1

CRX = CRX (Homo sapiens, UniProt O43186 1-299); conditions: protein: recombinant; tags: N-terminal GST; dsDNA, one strand shown
CRX, sequence (O43186 whole entry): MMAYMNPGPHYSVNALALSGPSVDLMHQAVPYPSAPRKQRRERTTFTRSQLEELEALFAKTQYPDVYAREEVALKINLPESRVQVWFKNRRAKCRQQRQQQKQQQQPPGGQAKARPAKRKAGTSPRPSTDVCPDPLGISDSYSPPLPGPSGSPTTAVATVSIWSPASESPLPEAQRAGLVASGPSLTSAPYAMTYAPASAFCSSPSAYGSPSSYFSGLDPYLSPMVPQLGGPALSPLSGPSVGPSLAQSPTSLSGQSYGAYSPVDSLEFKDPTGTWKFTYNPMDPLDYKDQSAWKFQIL
Summary of the method: as §1

Sequence: CCCCGA
- binding signal (FLI1): 1.23 fold enrichment (6-mer frequency, TF over GST control)
- binding signal (ELK1): 1.2 fold enrichment (6-mer frequency, TF over GST control)
- binding signal (GABPA): 1.21 fold enrichment (6-mer frequency, TF over GST control)
- binding signal (ERG): 1.16 fold enrichment (6-mer frequency, TF over GST control)
- binding signal (ELF1): 1.16 fold enrichment (6-mer frequency, TF over GST control)
- binding signal (EHF): 1.14 fold enrichment (6-mer frequency, TF over GST control)
- binding signal (SPI1): 1.15 fold enrichment (6-mer frequency, TF over GST control)
- binding signal (SPIB): 1.23 fold enrichment (6-mer frequency, TF over GST control)
- binding signal (FEV): 1.18 fold enrichment (6-mer frequency, TF over GST control)
- binding signal (ETV5): 1.14 fold enrichment (6-mer frequency, TF over GST control)
- binding signal (HSF1): 1.28 fold enrichment (6-mer frequency, TF over GST control)
- binding signal (SPIC): 1.14 fold enrichment (6-mer frequency, TF over GST control)
- binding signal (ELF4): 1.29 fold enrichment (6-mer frequency, TF over GST control)
- binding signal (ELK4): 1.15 fold enrichment (6-mer frequency, TF over GST control)
- binding signal (ETV2): 1.24 fold enrichment (6-mer frequency, TF over GST control)
- binding signal (ELF3): 1.35 fold enrichment (6-mer frequency, TF over GST control)
- binding signal (CRX): 1.14 fold enrichment (6-mer frequency, TF over GST control)
